ALDH1A1 block: inhibitors of human aldehyde dehydrogenase 1A1 | Potency, µM (doses to about 75.3 µM), for inactives: at the top dose activity, negative = inhibition, hits mostly inhibitors | hit rate 7.3% among 220,000 | AID 1030 | Purified ALDH1A1, NADH fluorescence, propionaldehyde substrate; active = well fitted inhibition curve with a large enough effect, not every such curve was filed as active; inconclusive = small, poorly fitted or top-dose-only effect, or another doubt; inactive = no such curve, though single readings can be large or run the other way;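 note: potency is the fitted concentration of half-maximal effect; plate controls were no enzyme wells and a reference inhibitor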
Target sequence (P00352 whole entry, looked up): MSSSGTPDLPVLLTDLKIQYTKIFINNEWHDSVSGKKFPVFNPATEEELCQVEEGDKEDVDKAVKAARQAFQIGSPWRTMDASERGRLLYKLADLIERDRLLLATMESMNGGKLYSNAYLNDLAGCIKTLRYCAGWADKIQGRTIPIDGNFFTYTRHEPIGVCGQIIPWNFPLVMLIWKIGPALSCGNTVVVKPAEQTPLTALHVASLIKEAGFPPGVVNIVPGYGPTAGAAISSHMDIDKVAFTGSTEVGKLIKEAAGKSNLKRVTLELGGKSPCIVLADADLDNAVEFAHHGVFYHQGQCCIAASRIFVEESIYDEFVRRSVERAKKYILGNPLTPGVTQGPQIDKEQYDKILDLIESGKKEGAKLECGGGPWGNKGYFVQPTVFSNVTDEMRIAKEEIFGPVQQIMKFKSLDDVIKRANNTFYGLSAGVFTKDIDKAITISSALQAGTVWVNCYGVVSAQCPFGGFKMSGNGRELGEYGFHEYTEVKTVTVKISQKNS
IMPase cell inh: membrane-permeable compound that blocks inositol monophosphatase | CHO-M1 cells, IP1 accumulation, HTRF TR-FRET ratio | inhibition (IP1 accumulation), % at 46.1 µM | 120,000 tested, under 10 active | AID 901; active = well fitted curve in the direction sought with a large enough effect in the signal ratio, not every such curve was filed as active; inconclusive = small, poorly fitted or top-dose-only effect, or a change in a side signal; inactive = no such curve, though single readings can be large or run the other way; the % refers to the signal ratio;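 note: cells stimulated with carbachol in lithium chloride buffer; plate controls were DMSO basal wells for no effect and reference inhibitor wells for full effect; higher means more IMPase inhibition seen as more IP1 and lower FRET ratio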
Target sequence (P97697 whole entry, looked up): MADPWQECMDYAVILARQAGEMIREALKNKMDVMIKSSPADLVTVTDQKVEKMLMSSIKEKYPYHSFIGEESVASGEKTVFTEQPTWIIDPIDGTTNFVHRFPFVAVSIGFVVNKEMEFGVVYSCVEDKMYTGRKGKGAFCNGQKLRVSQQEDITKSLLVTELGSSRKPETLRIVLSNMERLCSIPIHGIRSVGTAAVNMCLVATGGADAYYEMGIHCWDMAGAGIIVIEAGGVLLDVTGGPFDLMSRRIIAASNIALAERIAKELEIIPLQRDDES
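Carbachol-driven Gq signalling in CHO-M1 cells (2000/well) generates IP1. Compounds that block IMPase raise IP1 and so reduce the FRET signal from Eu-anti-IP1 and d2-IP1 after a 10 min room-temperature lysis.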
HttQ103 aggreg: reduces HttQ103-GFP aggregates in PC12 cells; PC12 HttQ103-GFP aggregates, Acumen cytometry, 40 h; Potency, µM (titrated, usually from 46.1 µM), without a hit: top-dose activity change, negative = inhibition, hits mostly inhibitors; hit rate 1.1% among 220,000; AID 1688; note: potency is the fitted concentration of half-maximal effect; % is set by controls: 0 for no effect and ±100 for the full control effect; nearly all actives have a fitted effect of over 60% in size
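Ecdysone-promoter PC12 model expressing HTT exon 1 Q103 fused to GFP, induced by tebufenozide at 100 nM final. Compounds titrated; aggregates sized 1–25 µm scored on a 488 nm laser cytometer.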
HPGD inh: inhibitors of human 15-hydroxyprostaglandin dehydrogenase (HPGD); P15428; purified HPGD, NADH fluorescence kinetic, PGE2 substrate; Potency, µM, without a hit: at the highest dose activity change, negative = inhibition, hits mostly inhibitors; hit rate 4.3% among 150,000; AID 894; active = well fitted inhibition curve with a large enough effect, not every such curve was filed as active; inconclusive = small, poorly fitted or top-dose-only effect, or another doubt; inactive = no such curve, though single readings can be large or run the other way; note: potency is the fitted concentration of half-maximal effect; % is set by controls: 0 for no effect and ±100 for the full control effect
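20 nM HPGD preincubated 15 min at room temperature with compound in 50 mM Tris-HCl pH 8, 0.01% Tween 20. Started with 1 mM NAD+ and 30 uM prostaglandin E2; NADH fluorescence (360/450 nm) read 5 times over 30-s intervals, last minus first.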
IMPase Li cell: IMPase inhibition in cells with lithium potentiation | CHO-M1 cells, IP1 TR-FRET (IP-One), carbachol + lithium | AID 1457 | Potency, µM (titrated, usually from 59.4 µM), inactives show top-dose activity, negative = IMPase inhibition, hits mostly inhibitors | hit rate 0.35% among 210,000;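 note: IP1 builds up when IMPase is blocked and the TR-FRET signal falls; potency is the fitted concentration of half-maximal effect; plate controls were basal vehicle for no effect and high inhibitor control for full effect; nearly all actives have a fitted effect of over 50% in size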
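CHO cells stably expressing M1 receptor (2000/well, cultured 16–30 h) treated 30 min at 37C with compound plus low lithium. Cytosolic IP1 by TR-FRET (665/620 ratio and 620 channel) after 10 min lysis; AC50 by Hill fit.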
HTT cytoprotect: protects HTT-Q103 PC12 cells, measured by ATP. PC12 HTT-Q103 induced, cytoprotection, ATP luminescence, 40 h. Potency, µM (series often up to 56.4 µM), for the others: cytoprotection (ATP increase), actives largely listed as activators. hit rate 0.14% among 230,000; note: potency is the fitted concentration of half-maximal effect; % of control where 0% means no effect; nearly all actives have a fitted effect of over 45% in size
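Readout: ATPlite luminescence (ATP level). Model: stable PC12, inducible Htt exon1 Q103-GFP. Inducer: tebufenozide, 100 nM final. Compounds: dose series. No G418 in medium.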
An asterisk follows results filed as active; ? = inconclusive; . = not tested or not shown; ! = not active in a repeat; [ ] = dose if it differs, or a comment. Most compounds without a hit are left out; they make up all but 9.4% or so of the library. Unless noted, calls come from the whole dose curve; as a rule, active = well fitted curve in the direction sought with a large enough effect; inconclusive = small, poorly fitted or top-dose-only effect, or another doubt; inactive = no such curve, though single readings can be large; an effect the other way counts as inactive or inconclusive.

SMILES | ALDH1A1 block | IMPase cell inh | HttQ103 aggreg | HPGD inh | IMPase Li cell | HTT cytoprotect
CCc1ccccc1Nc1nc2ccccc2n2cnnc12 | . | -1 | . | . | . | .
Cc1nn(-c2ccccc2)c2c1/C(=N/O)CC(C)(C)C2 | -4% | 8 | -20% | 1% | 4%[38.3 µM] | -23%[0.074 µM]
Cc1cnc(CNc2nc(-c3ccccc3Cl)nc3ccccc23)cn1 | 14µM* | . | . | . | -9% | 4%
O=C(NC(=S)Nc1ccc(S(=O)(=O)Nc2nccs2)cc1)c1ccc(F)cc1 | 18µM* | . | 15% | -23% | 3% | -8%[10 µM]
Cn1cc(C(=O)c2ccc(Cl)cc2Cl)cc1C(=O)N/N=C(\N)COc1ccc(Cl)cc1 | . | . | -15%[9.22 µM] | . | . | -13%[10 µM]
O=C(CSC1=NCCS1)Nc1cccc2ccccc12 | ? | -9 | 9%[1.84 µM] | 14µM* | 35%[38.3 µM] | 15%
CCOc1ccc(OCc2cccc(C(=O)N3CCCCCC3)c2)cc1 | 35µM* | . | -21% | . | 6% | .
Cc1nn(S(=O)(=O)c2ccc(Cl)cc2)c(C)c1Sc1ccc([N+](=O)[O-])cc1 | ? | . | 5% | -17% | 7% | -1%[10 µM]
COc1cc(/C=C/C(=O)O)ccc1O | -3% | . | . | -23% | 7% | -46%
O=C(CSc1nnc(-c2ccccc2O)o1)N1CCc2ccccc2C1 | 22µM* | 9 | 1%[9.22 µM] | -27% | 4%[38.3 µM] | -3%[10 µM]
Cc1noc(NS(=O)(=O)c2ccc(NC(=O)C(CC(C)C)N3C(=O)c4ccccc4C3=O)cc2)c1C (centres undefined) | . | . | -8%[9.22 µM] | . | . | -9%[10 µM]
COc1ccc(S(=O)(=O)Nc2ccccc2C)cc1 | 2% | -5 | -8% | -1% | 24%[38.3 µM] | -26%
CC(=O)NC1C(=O)N=C(SCC(=O)Nc2cccc(Cl)c2)NC1=O (centres undefined) | 28µM* | . | 11% | . | 6% | 7%
Cc1ccc(-c2nc(=S)c3c(n2Cc2ccco2)CC(C)(C)OC3)cc1 | ? | -2 | ? | -3% | 4µM* | -1%
CCOc1ccc(Nc2nc(Nc3ccc(O)cc3)nc(C)c2[N+](=O)[O-])cc1 | -5% | . | 4%[9.22 µM] | . | 2% | -18%[10 µM]
O=C(CSc1ncn(-c2ccccc2)n1)NCc1ccccc1 | -3% | ? | 2% | -10% | 29%[38.3 µM] | -17%
CN1C(=S)N(c2ccccc2)C(=O)/C1=C/c1ccco1 | 13µM* | . | 3% | -21% | -4% | 17%[0.074 µM]
O=S(=O)(Nc1ccc(S(=O)(=O)Nc2nccs2)cc1)c1ccc2c(c1)OCCO2 | 13µM* | 0 | ? | -20% | 14%[38.3 µM] | 4%
CNc1ccccc1C(C)(C)c1cc(C)[nH]n1 | 10% | . | 0% | . | 2% | -8%
BrC(/C=C\c1ccccc1)=N/Nc1nc(N2CCOCC2)nc(N2CCOCC2)n1 | -6% | . | 2%[9.22 µM] | . | 11% | 15%[10 µM]
NN(CC(=O)O)CC(=O)O | -5%[13.5 µM] | . | . | -1% | -5% | 8%[10 µM]
Cc1ccccc1-c1n[nH]c(=S)n1/N=C/C=C/c1ccco1 | . | . | 33%[9.22 µM] | . | . | 15%[10 µM]
CN(C(=O)c1cccc(Nc2ccc(-c3ccc4c(c3)OCCO4)nn2)c1)C1CCCCC1 | 25µM* | 8 | ? | ? | 19% | -50%[10 µM]
O=C(CN1CCc2ccccc2C1)c1cccs1 | 7.9µM* | -1 | -9% | -22% | -19%[38.3 µM] | 5%
O=C(c1cc2ccccc2o1)N1CCCCCC1 | ? | 6 | -20% | 7.9µM* | 25% | -3%[10 µM]
SMILES | ALDH1A1 block | IMPase cell inh | HttQ103 aggreg | HPGD inh | IMPase Li cell | HTT cytoprotect
CCN(CC)C(=O)CCCOc1ccc(Cl)cc1Cl | -2% | 4 | -25% | 25µM* | 1%[38.3 µM] | -65%
C/C(CCC(=O)OC[C@@H]1O[C@H](C#Cc2ccccc2)C=C[C@@H]1Oc1ccc(C)cc1)=N/O[C@@H](C)c1cc(-c2c(C)cc(C)cc2C)no1 | 10%[13.5 µM] | . | . | . | . | -11%[10 µM]
Cn1c(=O)c2c(ncn2CCC(=O)N/N=C/c2ccncc2)n(C)c1=O | . | . | -3%[9.22 µM] | . | . | 17%[10 µM]
c1ccc([C@H](c2cccc3c2ccc2ccccc23)[C@H](c2ccccc2)c2cccc3c2ccc2ccccc23)cc1 | . | . | . | . | . | -5%[10 µM]
COC(=O)CN1C(=O)C(O)(CC(=O)c2ccc(C)o2)c2ccccc21 (centres undefined) | 7.9µM* | 10 | -23% | 5% | 27%[38.3 µM] | -2%
CC(=O)Nc1ccc(OCC[n+]2cccc(C(N)=O)c2)cc1 | 16% | . | -10% | . | 18% | -26%
Cc1cc([N+](=O)[O-])ccc1NC(=O)c1ccco1 | 16µM* | . | 18%[9.22 µM] | . | 15% | 19%[10 µM]
O=C(NCc1ccccc1Cl)C1CCN(C(=O)c2sccc2-n2cccc2)CC1 | 1.4µM* | 9 | -10% | -5% | 21%[38.3 µM] | 2%
Cc1ccccc1-n1nnnc1SCC(=O)NCC1CCCO1 (centres undefined) | 5.6µM* | . | -2% | . | -1% | 8%[10 µM]
Cc1ccc(NC(=O)c2c(C)nc3sc(C(=O)Nc4ccc(F)cc4)c(N)c3c2-c2ccc(C)o2)c(C)c1 | . | -2 | . | . | . | .
COC(=O)c1ccc(C2c3c(oc4cc(C)c(C)cc4c3=O)C(=O)N2c2ccccn2)cc1 (centres undefined) | . | 1 | . | . | . | .
Cc1ccc(C(=O)CNc2ccc(Br)cc2)cc1 | 18µM* | 0 | ? | -24% | 3%[38.3 µM] | -7%
O=C(N/N=C/c1ccc([N+](=O)[O-])o1)c1ccncc1 | -4% | . | -1%[9.22 µM] | . | . | -20%[10 µM]
CCc1ccc(Oc2c(C(F)(F)F)oc3c(CN4CCCC(C)C4)c(O)ccc3c2=O)cc1 (centres undefined) | . | 2 | . | . | . | .
Cn1nnnc1SCCNCc1cc(Cl)ccc1OCc1ccccc1 | 13µM* | . | 25µM* | -4% | 1% | 17%[10 µM]
CNC(=O)CSc1nnc(-c2ccc(S(=O)(=O)N3CCCC3)cc2)n1-c1cccc(C)c1C | -10% | 6 | 7% | ? | 28%[38.3 µM] | -6%[10 µM]
Cn1c(=O)c2[nH]c(CS(=O)(=O)Cc3nc4c([nH]3)c(=O)n(C)c(=O)n4C)nc2n(C)c1=O | ? | . | . | -17% | 1% | -9%[10 µM]
COc1c(Br)cc(Br)cc1/C=C1/C(=O)N=C(N)N1C | 11% | . | -30% | . | -7% | -3%
Cc1ccc(C(NC(=O)N2CCN(C)CC2)C(Cl)Cl)cc1F (centres undefined) | ? | . | 10% | . | 5% | -27%
CCCN(CCC)C(=O)COc1cc(=O)n(CC)c2ccccc12 | -7% | 1 | 0% | 25µM* | 8% | -22%
Cc1cccc(-c2c3c(=O)n(C)c(=O)n(C)c3cn2CC2CCCO2)c1 (centres undefined) | 20µM* | -2 | 0% | -21% | 0%[38.3 µM] | -22%

Screens deposited in PubChem BioAssay by National Center for Advancing Translational Sciences (NCATS).
